In PubChem BioAssay (NCATS):
Records with an inconclusive call do not appear. Entries that show only a call come without a potency. Calls of active or inactive are those of the source. The call rests on the fitted dose curve; in most records, active means well fitted curve in the direction sought with a large enough effect; inconclusive means small, poorly fitted or top-dose-only effect, or another doubt; inactive means no such curve, though single readings can be large; an effect the other way counts as inactive or inconclusive.

Columns and labels:
[1] = SW1088 Cancer Cell Toxicity qHTS against the NCATS CANVASS Library (AID 1347350); further: nearly all actives have a fitted effect of over 75% in size; further: potency means the concentration at half of the fitted maximal effect
Outline: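 Bortezomib titration and single-dose wells served as plate controls. Test compounds, 11 points, acted on 1000 cells/well for 72 h at 37 degrees C; CellTiter-Glo luminescence quantified remaining viable cells.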

[2] = HEK293 18hr Apoptosis Induction qHTS against the NCATS CANVASS Library (AID 1347357)
Outline: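 Cells seeded at 500/well in DMEM + 10% FBS. Compounds pinned, 11 concentrations. 18 h, 37 degrees C/5% CO2. Caspase-Glo 3/7 added, 15 min RT dark, luminescence read.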

[3] = HPAF-II 12hr Apoptosis Induction qHTS against the NCATS CANVASS Library (AID 1347358)
Outline: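 HPAF-II cells, 500/well in DMEM + 10% FBS, exposed 12 hours at 37 degrees C to compound (11-point). Caspase-Glo 3/7 added for 15 min at room temperature; luminescence reflects caspase-3/7 activity.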

[4] = HEK293 24hr Apoptosis Induction qHTS against the NCATS CANVASS Library (AID 1347359)
Outline: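 Caspase-3/7 activation measured as luminescence from the DEVD-based Caspase-Glo reagent, 15 min at room temperature, following 24-hour compound treatment of HEK293 cells.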

[5] = HPAF-II 18hr Apoptosis Induction qHTS against the NCATS CANVASS Library (AID 1347360)
Outline: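 Seed HPAF-II cells at 500/well in DMEM + 10% FBS, pin-transfer compounds, incubate 18 hours at 37 degrees C/5% CO2, add Caspase-Glo 3/7 reagent, wait 15 min, read luminescence.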

[6] = HEK293 12hr Apoptosis Induction qHTS against the NCATS CANVASS Library (AID 1347361)
Outline: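 Cells are seeded, dosed with an 11-point compound series and incubated 12 hours. Caspase-3/7 activity is detected by luminescent DEVD-substrate reagent after 15 minutes at room temperature.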

[7] = molecular target: Luciferin 4-monooxygenase (Photinus pyralis) (UniProt P08659); assay: Firefly luciferase counterscreen qHTS: Assay Interference Panel against the NCATS CANVASS Library (AID 1347363); further: series mostly up to about 57 µM
Luciferin 4-monooxygenase (Photinus pyralis), sequence (P08659 whole entry, looked up): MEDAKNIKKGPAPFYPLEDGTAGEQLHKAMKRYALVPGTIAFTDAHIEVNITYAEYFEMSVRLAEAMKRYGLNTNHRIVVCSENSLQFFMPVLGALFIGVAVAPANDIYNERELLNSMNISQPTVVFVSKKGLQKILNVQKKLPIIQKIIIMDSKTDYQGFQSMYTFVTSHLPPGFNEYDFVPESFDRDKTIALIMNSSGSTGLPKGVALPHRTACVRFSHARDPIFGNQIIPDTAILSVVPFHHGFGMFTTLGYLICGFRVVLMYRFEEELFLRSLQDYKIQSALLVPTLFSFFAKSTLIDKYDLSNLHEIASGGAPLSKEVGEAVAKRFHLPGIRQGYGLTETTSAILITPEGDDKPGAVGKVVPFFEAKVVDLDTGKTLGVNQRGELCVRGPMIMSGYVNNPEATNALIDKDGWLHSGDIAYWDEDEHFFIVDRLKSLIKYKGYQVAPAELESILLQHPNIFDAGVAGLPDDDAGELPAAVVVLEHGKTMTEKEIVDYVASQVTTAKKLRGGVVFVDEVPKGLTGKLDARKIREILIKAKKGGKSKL
Outline: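 Luminescence inhibition readout: compounds (11-point qHTS) sat 15 min at room temperature with substrate mix (0.013 mM luciferin and ATP), then firefly luciferase was added and signal read 5 min later.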

[8] = G06 Cancer Cell Toxicity qHTS against the NCATS CANVASS Library (AID 1347368); further: nearly all actives have a fitted effect of over 60% in size; further: potency means the concentration at half of the fitted maximal effect
Outline: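 G06 dog glioma cells, 500 per well, exposed 72 hr at 37C, 5% CO2 to compounds in an 11-point series. Cytotoxicity read as ATP content by CellTiterGlo luminescence.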

[9] = J3T Cancer Cell Toxicity qHTS against the NCATS CANVASS Library (AID 1347371); further: potency means the concentration at half of the fitted maximal effect
Outline: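 J3T dog glioma cells, 500 per well, treated 72 h at 37C with compounds (11-point qHTS); viability from ATP content by CellTiterGlo luminescence; bortezomib titration as control.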

[10] = molecular target: Nuclear receptor subfamily 1 group I member 3 (Homo sapiens) (UniProt Q14994); assay: qHTS for Constitutive Androstane Receptor (CAR) Antagonist screened against the NCATS CANVASS Library (AID 1347372); further: potency means the concentration at half of the fitted maximal effect
Nuclear receptor subfamily 1 group I member 3 (Homo sapiens), sequence (Q14994 whole entry, looked up): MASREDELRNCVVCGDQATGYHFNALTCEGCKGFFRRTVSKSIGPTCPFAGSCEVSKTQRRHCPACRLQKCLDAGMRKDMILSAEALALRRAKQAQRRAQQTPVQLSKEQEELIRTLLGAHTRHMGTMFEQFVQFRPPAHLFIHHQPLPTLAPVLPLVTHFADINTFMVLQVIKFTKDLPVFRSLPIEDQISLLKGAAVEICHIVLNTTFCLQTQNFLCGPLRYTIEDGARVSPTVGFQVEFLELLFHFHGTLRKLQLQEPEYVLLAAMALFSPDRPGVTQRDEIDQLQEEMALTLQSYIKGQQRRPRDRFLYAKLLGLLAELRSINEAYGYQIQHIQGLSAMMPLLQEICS
Outline: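 HepG2-CYP2B6-hCAR double-stable cells plated, 4hr attach; cpd pin-transferred; CITCO 50 nM final; 24hr 37C/5% CO2; CellTiter-Fluor 1hr (fluorescence), then ONE-Glo luminescence.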

[11] = 10-beta competent E. coli microbial cell viability qHTS against the NCATS CANVASS Library (AID 1347376); further: series mostly up to about 46 µM
Outline: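 10-beta competent E. coli (0.2 OD) were exposed overnight at 37C to compounds in an 11-point series. Viability was read as ATP-dependent BacTiter-Glo luminescence after 20 min at room temperature.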

[12] = DH5-alpha competent E. coli microbial cell viability qHTS against the NCATS CANVASS Library (AID 1347377); details: outcome: dose series up to 46.1 µM unless noted
Outline: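 DH5-alpha E. coli suspension was exposed to an 11-point compound series overnight at 37 °C. Viable cells quantified by ATP luminescence (BacTiter-Glo) after 20 min at room temperature.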

[13] = qHTS for H2AX Agonists against the NCATS CANVASS Library (AID 1347378);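 further: phospho-H2AX S139 level in CHO-K1 lysates by TR-FRET emission ratio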; further: potency means the concentration at half of the fitted maximal effect
Outline: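 CHO-K1, 1000 cells/well, o/n 37C; cpd several conc, 3 hr 37C, 0.76% DMSO; lyse 30 min RT; cryptate anti-pH2AX(S139) + d2 anti-H2AX, 24 hr RT; HTRF 665/620.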

[14] = qHTS for Inflammasome Signaling Inhibitors: IL-1-beta AlphaLISA screen against the NCATS CANVASS Library (AID 1347379);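 further: human THP-1 cells primed with LPS then triggered with ATP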;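 on potency: secreted IL-1B measured as AlphaLISA emission at 615 nm; potency means the concentration at half of the fitted maximal effect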
Outline: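 THP-1 cells pretreated 1 hr with compound (up to 57.5 uM final), then stimulated with LPS (250 ng/mL final) and ATP (1.25 mM final). Secreted IL-1B measured by AlphaLISA after 16 hr; glyburide as positive control.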

[15] = Inflammasome Signaling qHTS Counterscreen: IL-1-beta AlphaLISA counterscreen against the NCATS CANVASS Library (AID 1347381);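 further: cell-free check with purified IL-1β in medium and no THP-1 cells; series mostly up to about 57 µM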
Outline: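 Cell-free interference check: compounds added to medium spiked with 4 pg purified IL-1β. Anti-IL-1β acceptor beads (6 ug/mL) with 0.6 nM biotinylated antibody added for 1 h at RT, then streptavidin donor beads (24 ug/mL) for 30 min in the dark. AlphaLISA read at 680/615 nm.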

[16] = qHTS assay for small molecule disruptors of mitochondrial membrane potential screened against the NCATS CANVASS Library (AID 1347389); further: series mostly up to about 46 µM; nearly all actives have a fitted effect of over 60% in size
Outline: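 HepG2 cells (2,000/well) plated overnight, then exposed to compounds in 11-point qHTS series for 1 h at 37C before 30 min Mito-MPS dye; depolarization read as fall in red aggregate (590 nm) to green monomer (535 nm) fluorescence.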

[17] = qHTS for inhibitors of Wild type Zika virus screened against the NCATS CANVASS Library (AID 1347396);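 further: ATP luminescence of surviving cells so rescue from viral cell killing; series mostly up to about 46 µM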
Outline: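 Vero 766 cells, 1000/well, o/n attach; cpds pin-transferred (11-pt qHTS); WT Zika added; 72 h, 37C, 5% CO2; CellTiter Glo lumi. Uninfected + vehicle = 100% inhibition.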

[18] = MCF7 Cancer Cell Toxicity qHTS against the NCATS CANVASS Library (AID 1347369); further: potency means the concentration at half of the fitted maximal effect
Outline: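 Cells seeded at 500/well, then compound pinned. Plates incubated 72 hr at 37C, 5% CO2. CellTiterGlo added; luminescence read.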

[19] = molecular target: Nuclear receptor subfamily 1 group I member 3 (Homo sapiens) (UniProt Q14994); assay: qHTS for Constitutive Androstane Receptor (CAR) Agonist screened against the NCATS CANVASS Library (AID 1347373);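 further: every well also contained 1.5 µM PK11195 alongside the test compound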
Outline: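 HepG2 cells stably carrying hCAR and a CYP2B6-2.2kb luciferase reporter, treated 24hr at 37C with compounds plus 1.5uM PK11195; activation by ONE-Glo luminescence, viability by CellTiter-Fluor.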

[20] = KB-3-1 Cancer Cell Toxicity qHTS against the NCATS CANVASS Library (AID 1347366); further: nearly all actives have a fitted effect of over 75% in size; further: potency means the concentration at half of the fitted maximal effect
Outline: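 Luminescence from CellTiter-Glo (10 min, room temperature) measured KB-3-1 viability after 72 hr compound exposure at 37C. Cells were seeded at 500/well and tested in an 11-point series.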

Compound	Potency [1]	Potency [2]	Potency [3]	Potency [4]	Potency [5]	outcome [6]	Potency [7]	Potency [8]	Potency [9]	Potency [10]	outcome [11]	outcome [12]	Potency [13]	Potency [14]	outcome [15]	Potency [16]	outcome [17]	Potency [18]	Potency [19]	Potency [20]
CN1CCc2cc3c(c4c2C1(C)C(=O)c1cc(O)ccc1-4)OCO3 (stereo not given)	inactive	inactive	inactive	inactive	inactive	inactive	inactive	1.18 µM (active)	inactive	inactive	inactive	inactive	inactive	inactive	inactive	inactive	inactive	–	–	–
C/C(=C\[C@H](C)C(=O)/C=C/CC1CC(=O)NC(=O)C1)[C@@H]1OC(=O)CCCC/C=C/[C@H](O)[C@@H](O)[C@@H]1C	inactive	inactive	inactive	inactive	inactive	inactive	inactive	5.9 µM (active)	–	inactive	inactive	inactive	inactive	21.7 µM (active)	inactive	inactive	inactive	inactive	inactive	–
COc1cc(C2C3=C(Cc4cc5c(cc42)OCO5)C(=O)OC3)cc(OC)c1OC (stereo not given)	inactive	inactive	inactive	inactive	inactive	inactive	inactive	0.0935 µM (active)	–	0.117 µM (active)	inactive	inactive	inactive	inactive	inactive	inactive	inactive	–	inactive	0.105 µM (active)
CC[C@@H]1[C@H](C)[C@H](c2cc(OC)c(OC)cc2OC)[C@@H](C)[C@H](c2cc(OC)c(OC)cc2OC)[C@]12C=C(OC)C(=O)C=C2OC	21.1 µM (active)	inactive	–	inactive	–	inactive	inactive	–	inactive	inactive	–	–	–	–	inactive	–	–	inactive	inactive	–
C=C(Cl)[C@](Cl)(CBr)CC[C@@H](Br)C(C)(C)Cl	2.98 µM (active)	inactive	inactive	inactive	inactive	inactive	inactive	inactive	4.18 µM (active)	inactive	inactive	inactive	4.86 µM (active)	4.85 µM (active)	inactive	inactive	inactive	6.59 µM (active)	inactive	20.9 µM (active)
O=C1OC(CCO)c2cccc(O)c21 (stereo not given)	inactive	inactive	inactive	inactive	inactive	inactive	inactive	–	inactive	inactive	inactive	inactive	inactive	inactive	inactive	inactive	inactive	inactive	inactive	inactive
C[C@H]1CCC2(OC1)O[C@H]1C[C@H]3[C@@H]4CC(=O)[C@]5(O)C[C@H](O)CC[C@@]5(C)[C@H]4CC[C@@]3(C)[C@H]1[C@H]2C (stereo not given in full)	–	inactive	inactive	inactive	inactive	inactive	inactive	–	inactive	inactive	inactive	inactive	inactive	24.3 µM (active)	inactive	inactive	–	inactive	–	inactive
C/C=C/c1cc2c(c(=O)o1)C(=O)[C@@H](O)[C@H](C)O2	–	–	inactive	inactive	inactive	–	inactive	5.26 µM (active)	26.4 µM (active)	–	inactive	inactive	–	21.7 µM (active)	inactive	inactive	inactive	inactive	inactive	inactive
C=CC(C)(C)C(=O)[C@@H](C)[C@@H]1CC[C@@](C)(C=C)O1	inactive	inactive	inactive	inactive	inactive	inactive	inactive	inactive	inactive	inactive	inactive	inactive	inactive	inactive	inactive	inactive	inactive	inactive	inactive	inactive
C=C[C@]1(C)CC[C@@H]([C@H](C)C(=O)/C=C/C(C)(C)O)O1	inactive	inactive	inactive	inactive	inactive	inactive	inactive	–	–	inactive	inactive	inactive	inactive	inactive	inactive	inactive	inactive	inactive	–	inactive
C=C1C[C@H]2O[C@@H]3[C@@H]4[C@H](CC[C@@](C)(O)[C@@H]42)[C@H](C)COC3(C)[C@@H](OC(=O)CCCCCCC)C[C@H]1O (stereo not given in full)	–	inactive	inactive	inactive	inactive	inactive	inactive	–	inactive	inactive	inactive	inactive	inactive	–	inactive	inactive	inactive	–	inactive	–
C=C1C(=O)O[C@H]2[C@H]1CCC(C)=C1CC[C@@](C)(O)[C@@H]12	14.9 µM (active)	inactive	inactive	inactive	inactive	inactive	inactive	16.6 µM (active)	–	inactive	inactive	inactive	27.3 µM (active)	9.68 µM (active)	inactive	–	inactive	–	inactive	–
O=Cc1ccc2n1C[C@]1(OC2)O[C@H](CO)[C@@H](O)[C@@H]1O	inactive	inactive	inactive	inactive	inactive	inactive	inactive	inactive	inactive	inactive	inactive	–	inactive	inactive	inactive	inactive	inactive	inactive	inactive	inactive
